ADAM17 inh – inhibitors of human ADAM17. P78536. recombinant ADAM17, EDANS/DABCYL FRET peptide cleavage. inhibition, % at 6.95 µM. actives 0.83% (n = 370,000). AID 720648;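 active = inhibition above the mean of compounds lying between control limits plus 3 SD, set per campaign, cut at about 8.5% in these data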;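 note: 0% = DMSO-only wells as the low control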
ADAM10 inh – inhibitors of human ADAM10; inhibition, % at 7 µM; recombinant ADAM10, EDANS/DABCYL FRET peptide cleavage, 3 h; actives 0.62% (n = 370,000); O14672;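 active = inhibition above a per-campaign cutoff equal to the mean of compounds falling between control-based bounds plus 3 SD, cut at about 20% in these data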;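 note: 0% = DMSO wells while the 100% control is not disclosed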
sPLA2-III inh – Blocks human group III sPLA2 activity. Q9NZ20. QFRET BODIPY PC-A2 liposome hydrolysis, fluorescence. AID 743126. inhibition, % at 12.2 µM. actives 0.56% (n = 370,000);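 active = inhibition above mean plus 3 SD of compounds lying within the high and low control bounds, cut at about 19% in these data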;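 note: 0% = median of test compound wells and 100% = no enzyme DMSO wells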
PLCg1 inh – inhibitors of human phospholipase C gamma1; P19174; inhibition, % at 12.2 µM; actives 0.84% (n = 370,000); purified PLC-gamma1, fluorogenic substrate, fluorescence; AID 720700; in the data active = inhibition above about 9.5%
KLK7 zymogen act – proKLK7 (human) activation, primary screen. P49862. purified proKLK7, EDANS-DABCYL substrate fluorescence; 100% is mature enzyme control, 0% vehicle. activation, % at 7 µM. actives 0.9% (n = 370,000). AID 652039;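 active = activation above the mean of all tested compounds plus 3 SD, computed per campaign excluding outliers beyond control limits, cut at about 13% in these data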
PLCb3 inh – inhibitors of human phospholipase C beta3. Q01970. Purified PLC-beta3, fluorogenic substrate, fluorescence. inhibition, % at 12.2 µM. actives 0.18% (n = 370,000). AID 720704; in the data active = inhibition above about 11%;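 note: 0% = median of compound wells on plate and 100% = full blocker control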
Target sequence (Q01970 whole entry, looked up): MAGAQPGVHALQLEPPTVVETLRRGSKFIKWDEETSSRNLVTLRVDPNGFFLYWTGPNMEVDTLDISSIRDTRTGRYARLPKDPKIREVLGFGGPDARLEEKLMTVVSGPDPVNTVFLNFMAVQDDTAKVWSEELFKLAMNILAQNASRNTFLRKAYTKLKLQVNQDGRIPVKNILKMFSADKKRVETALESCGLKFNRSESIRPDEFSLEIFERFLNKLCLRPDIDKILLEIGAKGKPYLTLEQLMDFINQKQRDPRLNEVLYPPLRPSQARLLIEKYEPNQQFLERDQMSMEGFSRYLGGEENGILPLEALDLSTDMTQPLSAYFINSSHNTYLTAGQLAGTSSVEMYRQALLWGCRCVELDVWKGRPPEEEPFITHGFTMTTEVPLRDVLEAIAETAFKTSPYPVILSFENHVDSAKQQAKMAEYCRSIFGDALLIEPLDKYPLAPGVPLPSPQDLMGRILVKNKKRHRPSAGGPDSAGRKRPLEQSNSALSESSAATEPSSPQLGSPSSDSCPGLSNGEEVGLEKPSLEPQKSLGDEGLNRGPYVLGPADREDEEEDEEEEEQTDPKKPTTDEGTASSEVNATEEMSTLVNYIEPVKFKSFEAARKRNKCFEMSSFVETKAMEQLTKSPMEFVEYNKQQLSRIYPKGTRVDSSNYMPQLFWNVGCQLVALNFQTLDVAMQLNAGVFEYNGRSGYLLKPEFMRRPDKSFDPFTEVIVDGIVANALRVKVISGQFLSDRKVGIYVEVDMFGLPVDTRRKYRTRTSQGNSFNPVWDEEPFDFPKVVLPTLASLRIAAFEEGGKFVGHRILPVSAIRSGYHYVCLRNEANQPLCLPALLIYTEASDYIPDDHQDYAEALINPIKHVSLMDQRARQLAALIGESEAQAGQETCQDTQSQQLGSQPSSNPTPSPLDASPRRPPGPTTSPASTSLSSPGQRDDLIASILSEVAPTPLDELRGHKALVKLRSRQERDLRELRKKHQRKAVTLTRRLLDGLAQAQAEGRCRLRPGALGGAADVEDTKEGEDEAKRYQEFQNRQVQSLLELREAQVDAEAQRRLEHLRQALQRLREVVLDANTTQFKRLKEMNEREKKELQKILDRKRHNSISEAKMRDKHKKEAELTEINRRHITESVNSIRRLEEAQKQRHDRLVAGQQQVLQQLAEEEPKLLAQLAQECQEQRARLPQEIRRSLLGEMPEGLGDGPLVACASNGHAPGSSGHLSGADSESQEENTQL
hGIII sPLA2 conf – human GIII-sPLA2 inhibition, confirmation | shares compounds with sPLA2-III inh | recombinant hGIII-sPLA2, BODIPY PC-A2 QFRET fluorescence | inhibition, % at 12.2 µM | actives 34% (n = 2,000) | AID 743280;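 active = mean inhibition across triplicates above the hit cutoff set in the earlier primary screen, cut at about 19% in these data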;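 note: 0% = enzyme with DMSO and 100% = DMSO wells lacking enzyme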
BODIPY interf – counter-screen for HGIII-sPLA2 inhibitors: 535nm fluorescence interference. AID 743282. actives 8.5% (n = 2,000). BODIPY FL product fluorescence interference, QFRET. shares compounds with sPLA2-III inh. inhibition, % at 12.2 µM;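 active = average inhibition above the solvent-only control mean plus 3 SD, cut at about 6% in these data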;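 note: 0% = DMSO with substrate plus product and 100% = DMSO with substrate alone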
BODIPY interf DR – counter-screen for HGIII-sPLA2 inhibitors: 535nm fluorescence interference, dose response | IC50, µM | shares compounds with sPLA2-III inh | BODIPY FL product fluorescence interference, cell-free | 240 tested, under 10 active | AID 743455;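 active = IC50 at or below 10 µM; inactive = IC50 above 10 µM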
* hit, by the source's call. Sampled rows, rich in hits. Any-hit rate of the full collection: about 3.4%.

Results for C=CCN(Cc1ccc2c(c1)OCO2)C(C#CC1CC1)C(C)C (configuration not stated) ?
ADAM17 inh: -4; ADAM10 inh: -4; sPLA2-III inh: 12; PLCg1 inh: 1; KLK7 zymogen act: 0; PLCb3 inh: 0

What do the screens show for `COc1ccc2oc(C(=O)Nc3nc(-c4ccccn4)cs3)c(C)c2c1`?
ADAM17 inh: -54; ADAM10 inh: -151; sPLA2-III inh: 22*; PLCg1 inh: -219; KLK7 zymogen act: 0; PLCb3 inh: -223; hGIII sPLA2 conf: 25*; BODIPY interf: -1

How did Nc1sc(-c2ccccc2)cc1-c1n[nH]c(=S)n1C1CCCCC1 do in these assays?
ADAM17 inh: -2; ADAM10 inh: 1; sPLA2-III inh: 7; PLCg1 inh: 2; KLK7 zymogen act: -1; PLCb3 inh: -8

How did Oc1c(N=Nc2ccccn2)ccc2ccccc12 do in these assays?
ADAM17 inh: -1; ADAM10 inh: -3; sPLA2-III inh: 22*; PLCg1 inh: 1; KLK7 zymogen act: 0; PLCb3 inh: 1; hGIII sPLA2 conf: 54*; BODIPY interf: 13*

Results for COc1ccccc1OCCC(=O)OCC(=O)Nc1cc(S(=O)(=O)N2CCOCC2)ccc1Cl ?
ADAM17 inh: 4; ADAM10 inh: 3; sPLA2-III inh: -13; PLCg1 inh: 1; KLK7 zymogen act: 0; PLCb3 inh: 0

Results for COC(=O)C1CN(Cc2cn(Cc3ccc(OC)cc3)nn2)CCS(=O)(=O)N1Cc1ccc(C)cc1 (configuration not stated) ?
ADAM17 inh: -3; ADAM10 inh: -4; sPLA2-III inh: -5; PLCg1 inh: 0; KLK7 zymogen act: 0; PLCb3 inh: -2

What do the screens show for `CC1=CC(C)(C)NC(=S)N1c1ccc(Cl)cc1`?
ADAM17 inh: -5; ADAM10 inh: -15; sPLA2-III inh: 20*; PLCg1 inh: 2; KLK7 zymogen act: 1; PLCb3 inh: 3; hGIII sPLA2 conf: 21*; BODIPY interf: -4

Results for COc1ccc(N2CCN(C(c3cccs3)C(C)NC(=O)c3ccc4c(c3)OCO4)CC2)cc1 (configuration not stated) ?
ADAM17 inh: -6; ADAM10 inh: 8; sPLA2-III inh: 22*; PLCg1 inh: 4; KLK7 zymogen act: -1; PLCb3 inh: -6; hGIII sPLA2 conf: 2; BODIPY interf: -14

What do the screens show for `COc1ccc(C(C)C)cc1-c1cccc2nncn12`?
ADAM17 inh: -30; ADAM10 inh: -98; sPLA2-III inh: 21*; PLCg1 inh: -11; KLK7 zymogen act: 2; PLCb3 inh: -15; hGIII sPLA2 conf: 5; BODIPY interf: -6

What do the screens show for `CCN(CC)c1ccc(C=NNC(=O)c2cc(-c3ccc(C)c(C)c3)n[nH]2)c(O)c1`?
ADAM17 inh: -2; ADAM10 inh: -12; sPLA2-III inh: 21*; PLCg1 inh: -36; KLK7 zymogen act: -93; PLCb3 inh: -52; hGIII sPLA2 conf: 31*; BODIPY interf: 3; BODIPY interf DR: >122

Results for COc1ccc(O)c(/C=N/NC(=S)Nc2cccnc2)c1 ?
ADAM17 inh: -74; ADAM10 inh: -189; sPLA2-III inh: 20*; PLCg1 inh: -334; KLK7 zymogen act: -3; PLCb3 inh: inactive; hGIII sPLA2 conf: 27*; BODIPY interf: 5

How did COCCNc1cc(C)nc2c(-c3ccccc3OC)c(C)nn12 do in these assays?
ADAM17 inh: -3; ADAM10 inh: -18; sPLA2-III inh: 10; PLCg1 inh: -15; KLK7 zymogen act: 0; PLCb3 inh: -18

Results for COc1ccccc1CNS(=O)(=O)c1ccc(-n2cnnn2)c(C)c1 ?
ADAM17 inh: -4; ADAM10 inh: -3; sPLA2-III inh: 5; PLCg1 inh: 0; KLK7 zymogen act: 0; PLCb3 inh: -7

Results for O=C(c1ccc(C#CC2(O)CCCCC2)cc1)N1CCN(Cc2ccccc2)CC1 ?
ADAM17 inh: 1; ADAM10 inh: 5; sPLA2-III inh: -34; PLCg1 inh: -1; KLK7 zymogen act: 0; PLCb3 inh: -1

Results for C#CCN(CC=C)Cc1ccc(OC)cc1OC ?
ADAM17 inh: -3; ADAM10 inh: 0; sPLA2-III inh: 3; PLCg1 inh: 0; KLK7 zymogen act: 0; PLCb3 inh: 0

Results for CCCCOC(=O)c1ccc(NC(=O)CN2C(=O)NC3(CCCCCC3)C2=O)cc1 ?
ADAM17 inh: 8; ADAM10 inh: 8; sPLA2-III inh: -19; PLCg1 inh: 1; KLK7 zymogen act: 0; PLCb3 inh: -2

Results for Nc1nc(Cl)nc2c1ncn2C1OCC(O)C(O)C1O (configuration not stated) ?
ADAM17 inh: -3; ADAM10 inh: -2; sPLA2-III inh: -2; PLCg1 inh: -2; KLK7 zymogen act: 0; PLCb3 inh: 0

What do the screens show for `CC1(C)C=C(c2ccc(C(=O)O)s2)CC(C)(C)N1`?
ADAM17 inh: 2; ADAM10 inh: -6; sPLA2-III inh: 8; PLCg1 inh: 3; KLK7 zymogen act: 0; PLCb3 inh: 4

How did COC(=O)c1cc2c(c3c4cc(OC)ccc4n(S(=O)(=O)c4ccc(OC)cc4)c13)C(=O)N(Cc1ccccc1)C2 do in these assays?
ADAM17 inh: -7; ADAM10 inh: -23; sPLA2-III inh: 11; PLCg1 inh: -62; KLK7 zymogen act: -3; PLCb3 inh: -78

What do the screens show for `O=C(O)/C=C/C(=O)NCCc1ccc(Cl)cc1`?
ADAM17 inh: -3; ADAM10 inh: -1; sPLA2-III inh: 22*; PLCg1 inh: -1; KLK7 zymogen act: 0; PLCb3 inh: -10; hGIII sPLA2 conf: 6; BODIPY interf: -4

Results for COc1ccc(NC(=S)NC(NC(=O)c2ccccc2Cl)C(Cl)(Cl)Cl)c([N+](=O)[O-])c1 (configuration not stated) ?
ADAM17 inh: 3; ADAM10 inh: 3; sPLA2-III inh: 28*; PLCg1 inh: 5; KLK7 zymogen act: 0; PLCb3 inh: 0; hGIII sPLA2 conf: 35*; BODIPY interf: 7.2*

From PubChem BioAssay
